In all, about 24,000 compounds went through this assay and about 40 (0.2%) were called active.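 How the source made its calls: active means inhibition of disassembly above about 33% (limit read from the data); inconclusive means likely self-fluorescent, control bead median signal at least 40; inactive means the rest.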 What follows is part of a selection rich in actives, with near analogues and random picks from the rest.
System: 26S proteasome (yeast, GFP-tagged, ATP-dependent disassembly)
Experiment: blockers of yeast 26S proteasome breakdown – biochemical, bead-based flow cytometry, GFP-tagged proteasome, primary screen (AID 751);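 further: plate controls were ATP control with full disassembly for no effect and ATP-gamma-S intact proteasomes for full effect; higher percent means more bead fluorescence retained so stronger block of disassembly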
Details: anti-FLAG beads, hits give high values, concentration not given here

Structure (SMILES)	inhibition of disassembly
O=C(C(NS(=O)(=O)c1cccc2nsnc12)c1ccccc1)N1CCN(c2ccccn2)CC1 (centres undefined)	0.34% (inactive)
Nc1nc(SCCOc2ccccc2)n[nH]1	1.41% (inactive)
CC(=O)Nc1ccc(NS(=O)(=O)c2cc(C)sc2C)cc1	1.22% (inactive)
COc1ccc(CCNC(=O)c2cc(-c3ccc4c(c3)OCO4)on2)cc1OC	-0.34% (inactive)
CCn1c(SCC(=O)Nc2nccs2)nnc1-c1ccncc1	1.46% (inactive)
CCOc1ccc(N(CC(=O)NCc2ccc(OC)cc2)S(=O)(=O)c2c(C)noc2C)cc1	-1.57% (inactive)
CCOC(=O)c1sc(=S)n2c1[nH]c(=O)c1ccc(C(=O)OC)cc12	0.98% (inactive)
CCOC(=O)N1CCC(Nc2c(NCCCN3CCN(c4ccc(OC)cc4)CC3)c(=O)c2=O)CC1	1.14% (inactive)
COc1ccc(-c2c(C)nn3c(N4CCC(C(=O)N5CCCCC5)CC4)cc(C)nc23)cc1OC	-1.42% (inactive)
CCOc1cc2c(cc1OCC)C(C(=O)O)C(c1ccc(OC)c(O)c1)N(C)C2=O (centres undefined)	0.12% (inactive)
COc1ccc(C2C(C(=O)Nc3ccccc3OC)=C(C)Nc3nnnn32)c(OC)c1 (centres undefined)	-0.27% (inactive)
COc1ccc(N2C(=O)CCC(C(=O)N(C)C3CCCCC3)C2c2ccc(OC)c(OC)c2)cc1 (centres undefined)	-1.19% (inactive)
Cc1cc(C(=O)NCCCc2ccccc2)no1	0.81% (inactive)
COC(=O)c1ccccc1NC(=O)c1cncc(Br)c1	1.29% (inactive)
Fc1ccc2nc(Nc3nc4c(s3)CCCC4)sc2c1	96.9% (active)
Fc1ccccc1C(c1nnnn1Cc1ccc2c(c1)OCO2)N1CCN(Cc2ccccc2)CC1 (centres undefined)	-0.69% (inactive)
CCCOC(=O)Nc1sc2c(c1C(=O)OCC)CCC2	1.34% (inactive)
CCSc1nc2c(c(=O)[nH]1)C(c1cccnc1)C(C(=O)OC(C)C)=C(C)N2 (centres undefined)	0.035% (inactive)
COc1ccc(NC(=O)CN2CCN(S(=O)(=O)c3ccc(F)cc3)CC2)cc1Cl	0.32% (inactive)
CCOC(=O)Cn1c(=O)oc2cc(S(=O)(=O)N(C)Cc3ccco3)ccc21	0.3% (inactive)
CC(NC(=O)CN1CCN(Cc2ccc(Cl)cc2)C1=O)c1ccc2c(c1)OCCO2 (centres undefined)	0.26% (inactive)
COc1ccc(-c2nc(CS(=O)CC(=O)N3CCc4ccccc4C3)c(C)o2)cc1 (centres undefined)	1.96% (inactive)
COc1ccc(C(=O)N(CCN2CCOCC2)CC(=O)NC2CCCC2)cc1OC	1% (inactive)
CCOCC(=O)Nc1sc2c(c1C(=O)OCC)CCCC2	1.13% (inactive)
CC(C)CNC(=O)c1cc(-c2ccc(Br)cc2)on1	-0.25% (inactive)

Structure (SMILES)	inhibition of disassembly
CC12CN3CC(C)(CN(C1)C3c1ccc(Cl)cc1Cl)C2=O (centres undefined)	1.12% (inactive)
O=C(Nc1nsc(-c2ccccc2)n1)c1ccncc1	-0.11% (inactive)
Cc1noc(C)c1S(=O)(=O)N(CC(=O)NCc1ccc(Cl)cc1)c1ccc2c(c1)OCO2	-0.25% (inactive)
CCOC(=O)CN1C(=O)C(O)(CC(=O)c2ccccn2)c2ccccc21 (centres undefined)	0.68% (inactive)
CCc1ccc(NC(=O)CSc2nc3ccccc3c(=O)n2CCN2CCOCC2)cc1	-3.37% (inactive)
CN1CCN(CCCNC(=O)c2cc3c(=O)oc4ccccc4c3s2)CC1	-0.65% (inactive)
O=C(CN1CCN(c2ncc(C(F)(F)F)cc2Cl)CC1)Nc1ccc2c(c1)OCO2	2.15% (inactive)
CNC(=O)Nc1cc(C(C)(C)C)no1	-0.8% (inactive)
CN(CC(=O)NC1CCCCC1)S(=O)(=O)c1cccc2cccnc12	-0.29% (inactive)
Cc1nonc1NC(=O)c1ccccc1Br	-2.02% (inactive)
CCCN(CCC)CCNC(=O)c1cc2c(C)nc3ccccc3c2o1	5.25% (inactive)
Cc1ccsc1C(C(=O)NC1CCCCC1)N(C(=O)Cc1cccs1)C1CC1 (centres undefined)	1.54% (inactive)
CN(C)S(=O)(=O)c1cccc(C(=O)Nc2cccnc2)c1	0.3% (inactive)
CCOC(=O)Cc1csc(NC(=O)CN(C)S(=O)(=O)c2ccc3c(c2)CCC(=O)N3)n1	0.365% (inactive)
O=C(CN1C(=O)COc2ccccc21)NCCN1CCc2ccccc2C1	-0.95% (inactive)
Cc1cc(=O)n2nc(N3CCCC(C(=O)NCCC4=CCCCC4)C3)sc2n1 (centres undefined)	-1.75% (inactive)
Cc1cc(C(=O)O)c(S(C)(=O)=O)s1	-0.75% (inactive)
Cn1c(=O)[nH]c(=O)c2c1nc(N(CCO)Cc1ccccc1)n2Cc1ccccc1Cl	0.72% (inactive)
Cc1oc(-c2ccccc2F)nc1CS(=O)(=O)CC(=O)NCCCN(C)C1CCCCC1	-0.8% (inactive)
CCn1ncc(C2=NOC(C(=O)Nc3ccccc3C(=O)OC)C2)c1C (centres undefined)	0.71% (inactive)
Cc1ccccc1C(=O)NCCN=C1NS(=O)(=O)c2ccccc21	-0.63% (inactive)
COc1cccc(-n2c(Cc3cc(=O)[nH]c(=O)[nH]3)nnc2SCC(=O)Nc2ccccc2)c1	-1.55% (inactive)
O=C1CC(c2cccc(F)c2)C2=C(CCCC2=O)N1 (centres undefined)	-0.41% (inactive)
CCN(CCCNC(=O)C1CCN(S(=O)(=O)c2cnc[nH]2)CC1)c1ccccc1	0.49% (inactive)

— PubChem BioAssay AID751 (NMMLSC, 2007)
